For 94 compounds, inhibition results are on record in PubChem BioAssay AID1947 (The Scripps Research Institute Molecular Screening Center, 2009).

Among all 300,000 compounds or so, about 990 (0.33%) were called active.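 How the source made its calls: active means inhibition above the screen mean inhibition plus 3 SD, computed separately per campaign (cut at about 18% in these data); inactive means the rest.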 The entries come from a sample that favours actives as a whole.

In the assay the test system is Fam108B (ABHD17B) serine hydrolase [Mus musculus]. Nature of the assay: inhibition of Fam108B (ABHD17B) hydrolase – biochemical, fluorescence polarization, counter-screen for RBBP9 inhibitor project, primary screen (AID 1947).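 Further: inhibitors lower polarization as less probe binds the enzyme.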 The settings on record: recombinant Fam108B, FP-Rh probe fluorescence polarization; at 9.51 µM; active compounds read high. (In general: In fluorescence polarisation assays a small probe gives low polarisation when free and higher when bound to something large.)
As usually defined, the inhibition is the drop in the measured response relative to a control, in per cent. Consider `O=C(CSc1nnc(C2CC2)n1Cc1ccccc1)Nc1cccnc1Cl`, for which the inhibition is 1.49% (inactive).
As to `O=C1NC(c2cccc(Cl)c2)Nc2ccccc21` (centres undefined), the inhibition was -1.96% (inactive).
As for `CC1=NN(C(N)=S)C(=O)C1N=Nc1cc(Cl)ccc1Cl` (centres undefined), the inhibition was 1.09% (inactive).
Under `COc1ccc2nc(NC(=O)c3ccc(Br)s3)sc2c1` stands -2.97% (inactive); under `O=C(CN(Cc1ccccc1)C(=O)CCC(=O)Nc1ccccn1)NCCc1ccccc1`, 0.27% (inactive); under `Cc1cc(C)cc(C(=O)NC2C(=O)N3C(C(=O)O)=C(CSc4nnc(C)s4)CSC23)c1` (centres undefined), 0.52% (inactive).
Take `Cc1cc(=O)oc2c3c(cc(OCC(=O)NCc4ccccn4)c12)OC(C)(C)CC3`: the inhibition is -1.76% (inactive).
Under `COc1ccc2oc(=O)c(C(=O)NCc3ccccn3)cc2c1` stands 1.13% (inactive).
Under `Cc1ccc(C2C3=C(Nc4[nH]n(-c5ccccc5)c(=O)c42)c2ccccc2C3=O)cc1` (centres undefined) stands 34.1% (active).
Under `O=C(COC(=O)/C=C/c1cn(-c2ccccc2)nc1-c1cccnc1)Nc1ccc(Cl)cc1Cl` stands -13.2% (inactive); under `CCCCCCC(=O)Nc1nc(C)c(-c2csc(Nc3cccc(OC)c3)n2)s1`, 12.5% (inactive).
Regarding `O=C(O)c1cccc(N2C(=O)Nc3ccccc3N2O)c1`, the inhibition was 0.58% (inactive).
In the case of `COc1ccc(Nc2ncc(C(=O)N3CCN(c4ccccc4OC)CC3)c3ccccc23)cc1` it was 5.14% (inactive); in that of `CCC(C)N(C(=O)COC(=O)c1nc(Cl)ccc1Cl)C1CCS(=O)(=O)C1` (centres undefined), 4.9% (inactive).
On to `CC(C)Nc1ccc(-n2nc3ccccc3[n+]2[O-])cc1`, for which the inhibition was 1.5% (inactive).
Regarding `C/C(=N\Nc1cccc(C(=O)O)c1)c1ccc2c(c1)Nc1ccccc1S2`, the inhibition is 20% (active).
As for `CC(C)CCN1CCN=C1N(C)C`, the inhibition was -3.1% (inactive).
Take `O=C(C/C(=N\NC(=O)c1ccccc1Br)C(F)(F)F)c1cccs1`: the inhibition is 1.64% (inactive).
`O=C(COC(=O)CCCNC(=O)c1ccc(Cl)cc1)Nc1cc(Cl)ccc1Cl`: the inhibition is 4.35% (inactive).
For `COc1cccc(C2Nc3cccc4cccc(c34)N2)c1`, the inhibition was 23% (active).
In the case of `COc1ccc(-c2csc(-c3cccs3)n2)cc1OC` it was 3.25% (inactive).
Under `COCCN1CCn2c(nc3cc(NS(C)(=O)=O)ccc32)C1` stands 2.47% (inactive).
In the case of `O=C(NCc1ccccn1)c1ccc2nc(-c3ccco3)c(-c3ccco3)nc2c1`, the inhibition was 39.1% (active).
For `COc1ccc(OCC(O)CN(C)C(=O)C(C)Oc2ccccc2)cc1` (centres undefined), the inhibition is 3.54% (inactive).
In the case of `NS(=O)(=O)c1ccc(CCNC(=O)c2nc(CS(=O)(=O)c3ccc(Cl)cc3)no2)cc1` it was 1.62% (inactive).
Under `COc1ccc2nc(SCc3ccccc3)nc(C)c2c1` stands -2.64% (inactive); under `COc1ccc(NS(=O)(=O)c2cc(NC(=O)CC(=O)c3ccc([N+](=O)[O-])cc3)ccc2C)cc1`, 18.6% (active); under `CN(C)C(=O)c1cccn(Cc2cccc(C(F)(F)F)c2)c1=O`, 0.5% (inactive).
In the case of `O=C(CCC(=O)n1ncc2ccccc21)NCc1ccccc1Cl` it was 0.79% (inactive); in that of `COc1c(F)c(F)c(-c2csc(N)n2)c(F)c1F`, 2.83% (inactive).
As to `COc1ccc(C2=Nc3cc(C)ccc3OC2)cc1`, the inhibition is -0.41% (inactive).
As to `Cc1nc2scc(-c3cccs3)c2c(=O)n1N`, the inhibition is 7.81% (inactive).
In the case of `CCn1cc(CN2CCCC(CNS(=O)(=O)Cc3ccccc3)C2)cn1` (centres undefined) it was -2.99% (inactive); in that of `Cc1[nH]n(C(N)=S)c(=O)c1N=Nc1ccc(Cl)cc1Cl`, 20.8% (active); in that of `CCOc1ccc(S(=O)(=O)Nc2nccs2)cc1`, 2.3% (inactive).
Consider `CC(C)(C)C(=O)Nc1c(Br)c(C2CC2)nn1-c1ccccc1`, for which the inhibition is 1.83% (inactive).
Regarding `O=C(NNc1c2ccccc2nc2ccccc12)c1cc2ccccc2cc1O`, the inhibition is 71.8% (active).
Under `CC(C)(C)C(=O)OCc1nc(-c2ccc(O)c(O)c2)cs1` stands -1.7% (inactive); under `O=C(N/N=C/c1cccnc1)c1cc2ccccc2cc1O`, 3.37% (inactive); under `CSCCC1NC2(C(=O)Nc3ccc(Cl)cc32)[C@@H]2C(=O)N(C3CCCC3)C(=O)[C@H]12` (some centres undefined), -1.72% (inactive).
For the compound `COc1ccc(N2CC(C(=O)NCCN3C(=O)S/C(=C\c4cccnc4)C3=O)CC2=O)c(OC)c1` (centres undefined), the inhibition was 65.4% (active).
Turning to `COCCNC(=O)Nc1ccc2nc(-c3ccco3)c(-c3ccco3)nc2c1`, the inhibition was 63.8% (active).
Under `O=C(Cn1ncc2c3ccccc3n(Cc3ccccc3)c2c1=O)NCCCN1CCOCC1` stands -3.84% (inactive).
On to `Cc1c(C(=O)N2CCCc3ccccc32)sc2nc(-c3ccccc3)cn12`, for which the inhibition is 2.92% (inactive).
In the case of `CC(=O)Nc1cccc(Nc2nc(-c3cccs3)nc3ccccc23)c1` it was -19.2% (inactive); in that of `CC1(C)C2CCC1(C)C(OC(=O)c1ccc(O)cc1)C2` (centres undefined), -4.06% (inactive); in that of `Cc1cc(-c2csc(N)n2)c(C)n1Cc1ccccc1`, 1% (inactive).
Under `COc1ccc(OC)c(Nc2nc(-c3ccc(O)c(O)c3)cs2)c1` stands 20.1% (active); under `CCC1(c2ccccc2)NC(=O)N(CC(=O)c2ccc3c(c2)OCO3)C1=O` (centres undefined), 1.48% (inactive); under `Cc1cc(C)c(C2C3=C(Nc4c2c(C)nn4-c2ccccn2)c2ccccc2C3=O)c(C)c1` (centres undefined), -5.56% (inactive).
`N=C1C(=O)OCC1c1ccccc1NC(=O)CN1CCCCC1` (centres undefined): the inhibition was -3.29% (inactive).
`Nc1ccc2nc3c(=O)[nH]c(=S)[nH]c3nc2c1`: the inhibition was 29.3% (active).
In the case of `O=C(NNC(=O)c1cnccc1C(F)(F)F)c1ccc(Cl)cc1` it was -3.08% (inactive).
Under `CC(=O)Nc1ccc(Oc2ccc3c(c2)C(=O)NC3=O)cc1` stands 0.73% (inactive); under `CCOc1ccc2nc(/N=C/c3nc(-c4ccccc4)oc3O)sc2c1`, 5.88% (inactive).
In the case of `COC(=O)c1sc(=S)n(-c2ccc(Cl)cc2)c1C` it was 0.66% (inactive); in that of `COc1ccccc1C1=Nc2cccc3cccc(c23)N1`, 6.45% (inactive).
As for `CC(=O)Nc1ccc(S(=O)(=O)Nc2nc(-c3ccc(C(C)(C)C)cc3)cs2)cc1`, the inhibition was 5.38% (inactive).
For `S=C(Nc1ccc2c(c1)OCO2)N1CCCC1`, the inhibition was -2.94% (inactive).
As to `Cc1ccccc1NC(=O)c1cc(S(=O)(=O)Nc2cccc(C(=O)O)c2)ccc1Cl`, the inhibition was -0.84% (inactive).
For `COC(C[C@@H](O)C[C@H](O)[C@H](C)OCc1ccccc1)OC`, the inhibition was 4.92% (inactive).
As for `COc1ccc(N2CCN(S(=O)(=O)c3cc4c5c(c3)C(C)C(=O)N5CCC4)CC2)cc1` (centres undefined), the inhibition was 2.45% (inactive).
On to `Cc1nn(Cc2ccccc2)c2c1C(c1ccccc1)C(C#N)=C(N)O2` (centres undefined), for which the inhibition was 4.14% (inactive).
For `O=C(CCn1c(SCC(=O)c2ccccc2)nc2ccccc2c1=O)NCc1ccc(F)cc1`, the inhibition was 27.5% (active).
In the case of `Cc1ccc(N/C(N)=N/c2nc(C(F)(F)F)cc(C(F)(F)F)n2)cc1` it was -3.46% (inactive).
In the case of `C=CCNC(=O)CSc1nc2scc(-c3ccco3)c2c(=O)n1CC=C`, the inhibition is -0.48% (inactive).
In the case of `CC(C)(C)c1ccc(/C=C2\SC(=O)N=C2N)cc1` it was -2.33% (inactive).
Under `Oc1ccc(/C=N/Nc2nc(-c3ccccc3F)nc3ccccc23)c(O)c1` stands 41% (active).
Under `CCOC(=O)c1sc(=NC(=O)/C=C/c2cccs2)n(C)c1C` stands -2.21% (inactive).
For `O=Cc1c(NCCCN2CCCC2=O)c2ccccc2[nH]c1=O`, the inhibition was 0.62% (inactive).
For `CC(C)c1ccc2oc(=O)cc(CN3CCN(Cc4ccccc4)CC3)c2c1`, the inhibition was 0.92% (inactive).
As to `O=c1cc(O)nc(SCc2ccccc2Cl)[nH]1`, the inhibition is -1.05% (inactive).
As to `COc1cc(/C=C/C(=O)OCC(=O)Nc2cccc(Oc3ccccc3)c2)ccc1O`, the inhibition was 6.01% (inactive).
Under `COC(=O)CN1C(=O)[C@H]2[C@@H](/C=C/c3ccccc3)N3C(=O)CN(CC4CC4)C(=O)[C@@]3(Cc3ccccc3)[C@H]2C1=O` stands -4.39% (inactive); under `COc1ccc(C2NC(=O)c3ccccc3N2)cc1` (centres undefined), -0.94% (inactive); under `c1ccc2c(-c3nn4nnnc4c4ccccc34)cccc2c1`, 3.27% (inactive).
Take `Cc1cccc(-c2nc(Nc3ccc(O)cc3)c3ccccc3n2)c1`: the inhibition was 29.1% (active).
In the case of `O=C(NNC(=O)c1ccc(-c2ccccc2)cc1)Nc1ccccc1` it was -2.01% (inactive); in that of `CC(/C=N/NC(=O)c1cc(-c2ccc3ccccc3c2)n[nH]1)=C\c1ccco1`, -15.2% (inactive).
Under `N/C(=N\OC(=O)CCc1ccccc1)c1cccnc1` stands -0.43% (inactive).
On to `CC(C)(C)NC(=O)NC(=O)COC(=O)Cc1ccc(Cl)cc1Cl`, for which the inhibition is -3.17% (inactive).
Under `CCOc1cc(NC(=S)NCCCOC)c(OCC)cc1NC(=O)c1ccco1` stands -0.81% (inactive); under `COc1ccc2nc(NC(=O)NC3CCCCC3)sc2c1`, 4.3% (inactive).
Under `COC(=O)c1cc(N2CCNCC2)nc2ccccc12` stands 1.69% (inactive); under `C=CCCC(=O)Nc1nc(C)c(-c2csc(Nc3ccc(Cl)cc3)n2)s1`, -6.01% (inactive).
Under `COc1cc(Cl)c(C)cc1NC(=O)CSc1nnc(-c2ccco2)n1CC(C)C` stands 0.55% (inactive).
As for `Cc1cc2nc3c(=O)n(Cc4ccccc4)c(=O)[nH]c3nc2cc1N`, the inhibition is 20.1% (active).
In the case of `C=CCn1c(SCc2csc(C)n2)nc2scc(-c3ccc(C)o3)c2c1=O` it was 0.24% (inactive).
In the case of `CC(C)[C@H](NC(=O)N1CC(=O)Nc2ccccc21)C(=O)N[C@@H](Cc1c[nH]c2ccccc12)C(=O)O` it was 0.98% (inactive); in that of `O=C(NN=C1CCC(=NNC(=O)c2cccnc2)CC1)c1cccnc1`, -0.8% (inactive).
`Cc1ccccc1NC(=O)CSC1=NCCN1`: the inhibition is -0.3% (inactive).
In the case of `N#CCC(=O)N/N=C/c1cn(Cc2ccc3ccccc3c2)c2ccccc12` it was -6.56% (inactive).
Take `O=C(COc1ccccc1)Nc1nonc1NC(=O)COc1ccccc1`: the inhibition was -1.87% (inactive).
Under `C/C(=C\c1ccco1)C1Nc2cccc3cccc(c23)N1` stands 18.5% (active).
